From PubChem BioAssay (EPA / NIEHS)
Calls of active or inactive are those of the source. The calls were made as follows: active = hit-call score of the fitted dose curve at least 0.9, where 1 is the maximum; inactive = score below 0.9.

Read-out: Glutamate-cysteine ligase catalytic (GCLC), GCLC (gene 2729)
Assay: LTEA_HepaRG_GCLC: Life Technologies and Expression Analysis (LTEA) Assay for Glutamate-cysteine ligase catalytic (GCLC) using HepaRG (AID 2283498)
Details: mRNA level, 48 h; actives raise or lower the signal
Procedure: LTEA_HepaRG is a cell based, multiplexed-readout assay that uses HepaRG, a human liver cell line, with measurements taken at 48 hours after chemical dosing on a 96-well plate.LTEA_HepaRG_GCLC is one of 102 assay component(s) measured in the LTEA HepaRG cell culture assay. It is a marker of Oxidative Stress.Data from the assay component LTEA_HepaRG_GCLC was analyzed into 1 endpoint. This assay endpoint, LTEA_HepaRG_GCLC, was analyzed with bidirectional fitting relative to DMSO as the negative control and baseline of activity. Using a type of inducible reporter, measures of mRNA induction for gain or loss-of-signal activity can be used to understand regulation of transcription factor activity. To generalize the intended target to other relatable targets, this assay endpoint is annotated to the ligase intended target family, where the subfamily is C-N ligase.
A total of 1060 chemcials from the ToxCast library were tested in eight-point concentration-response experiments. Cell culture and cytotoxicity assays were conducted at Thermo Fisher Scientific's Custom Services facility (Madison, WI). A single lot of human HepaRG cells (Thermo Fisher Scientific, Frederick, MD) was used for the cell culture experiments. 96-well format collagen type I coated plates of human HepaRG cells were prepared using established methods. Briefly, cryopreserved HepaRG cells were thawed, plated at a density of approximately 100,000 cells/well in HepaRG Thaw, Plate, and General Purpose media (HPRG770, Thermo Fisher Scientific), and incubated for 48 hours. 0.5% DMSO was selected as vehicle control to balance the requisite need of DMSO in HepaRG cultures to maintain differentiation (for example, baseline metabolism, proportions of hepatocytes vs. cholangiocytes), while enabling further hepatic receptor pathway activation (for example, PXR and CAR) in response to chemical exposure. 48 hours after plating, the culture medium was replaced with HepaRG Serum-Free Incudtion Media. Cells were exposed to each test chemical in duplicate and maintained in CO2 incubators for another 48 hours. Chemical plates were thawed to room temperature and 200x concentrations of treatment groups were prepared. 8-point conentration-reponse curves were made with the highest exposure at 100 uM, followed by half-log dilutions, all in 0.5% DMSO. Each test plate contained variouse controls, induction positive controls (1mM phenobarbital), cytotoxicity positive controls ([…] aflatoxin B1), vehicle controls (0.5% DMSO), and total lysis controls (0.5% DMSO). Cell morphology images were taken using an Essen IncuCyte FLR automated microscope, with six 96-well plates imaged in about 24 minutes. Images were captured and exported and JPEG files. Spent culture media was transfered to black-well plates for the LDH assay, and remaining media was sorted at -80 C for later use. Cells were treated with RLT buffer and frozen until shipped for gene expression analysis. Total RNA was isolated from the cell suspension in 75 uL of Buffer RLT (Qiagen, Germantown, MD 20874) by Quintiles/Expression Analysis (Durham, NC) using a custom isolation procedure. Total RNA from each plate well was transferred to a preamplification plate. Fluidigm's 96.96 Dynamic ArrayTM (Fluidigm, Amsterdam, the Netherlands) technology was used for gene expression analyses by quantitative reverse transcription polymerase chain reaction (qRT-PCR, performed by Quintiles/Expression Analysis, Durham, NC)89. Standard TaqManTM Assays (Applied Biosystems/ThermoFisher Scientific, Foster City, CA) were used to assess the expression of 93 genes selected based on their selectivity and sensitivity to important hepatic receptors known to be modulated by environmental chemicals; importance in human hepatocyte functionality; and hepatotoxicity. […]

outcome, inactive:
O=C1c2c(O)cccc2Cc2cccc(O)c21
CCCCCCCC(=O)OC
CCC(C)N(C)C(=O)c1cc2ccccc2c(-c2ccccc2Cl)n1 (stereo not given)
CC(=O)O
CCOCCOCCO
CC(C)(C)c1ccccc1
CN(C)C(=O)NC1(c2ccccc2)CCN(CC[C@@]2(c3ccc(F)c(F)c3)CN(C(=O)c3ccccc3)CCO2)CC1
O=[Si]=O
O=C(O)CN(CC(=O)O)CC(=O)O
CC(C)OC(=O)C(C)(C)Oc1ccc(C(=O)c2ccc(Cl)cc2)cc1
CN(C)CCCN1c2ccccc2Sc2ccc(Cl)cc21
CCCCCCCCCC[N+](C)(C)[O-]
S=c1[nH]c2ccccc2s1
CC(C)c1cccc(C(C)C)c1
COC(=O)CCC(=O)OC
OCC(O)CO
CCc1cc(C2=C(C(=O)O)N(c3ccccc3C(F)(F)F)S(=O)(=O)c3ccccc32)cc2c1OCO2
CC(C)NCC(O)c1ccc(O)c(O)c1 (stereo not given)
CCCCC(CC)COP(=O)(OCC(CC)CCCC)OCC(CC)CCCC (stereo not given)
c1ccc2occc2c1
COC(=O)[C@H]1[C@H]2C[C@@H]3c4[nH]c5cc(OC)ccc5c4CCN3C[C@H]2C[C@@H](OC(=O)c2cc(OC)c(OC)c(OC)c2)[C@@H]1OC
CC(N)=O
O=C(O)c1[nH]n(-c2ccc(S(=O)(=O)O)cc2)c(=O)c1N=Nc1ccc(S(=O)(=O)O)cc1
NC1CCCCC1
CCCCCCC(C=O)=Cc1ccccc1
CC(=O)S[C@H](C(=O)N[C@H]1Cc2ccccc2[C@H]2CCC[C@@H](C(=O)O)N2C1=O)C(C)C
OCC(CO)n1cnc(-c2ccc(F)cc2)c1-c1ccnc(Oc2ccccc2)n1
CCCC[C@H]1CN(CC2CCOCC2)C(=O)OC12CCN(C1(C)CCN(C(=O)c3c(C)ncnc3C)CC1)CC2
C#CC(O)C(CC)CCCC (stereo not given)
CCCCCCC(CCCCCCCCCCC(=O)OCC(COC(C)=O)OC(C)=O)OC(C)=O (stereo not given)
NC=O
CC(=O)[C@@]1(O)CC[C@H]2[C@@H]3CCC4=CC(=O)CC[C@]4(C)[C@H]3CC[C@@]21C
CSc1ccc(Oc2ccc(S(N)(=O)=O)cc2CN(C)C)cc1C
Oc1ccccc1O
Cn1cnc2c1c(=O)[nH]c(=O)n2C
CCCCC(CC)COC(=O)CCCCCCCC(=O)OCC(CC)CCCC (stereo not given)
CC(=O)O[C@]1(C(C)=O)CC[C@H]2[C@@H]3C=C(Cl)C4=CC(=O)[C@@H]5C[C@@H]5[C@]4(C)[C@H]3CC[C@@]21C
CC(=O)OCC(COC(C)=O)OC(C)=O

AC50, active:
CS(=O)(=O)c1ccc([C@@H](C[C@H]2CCC(=O)C2)C(=O)Nc2cnccn2)cc1Cl 1.01 µM
CN(C)C(=O)NC1(c2ccccc2)CCN(CCC[C@]2(c3ccc(Cl)c(Cl)c3)CCCN(C(=O)c3ccccc3)C2)CC1 21.9 µM
